# From the supplement of paper PMC8728848
# This excerpt belongs to a sample that is enriched for the strongest signals.
# B1: CSA (Cytisus scoparius), P29257 (protein)
# chain: SEELSFSFTKFKTDQKNLILQRDALITPTGKLQLTTVENGKPAAYSLGRALYSTPIHIWDKSTGDEASFATFFSFVISDAPNPSTAATDGLAFFLAPADTQPQSAGGYLGLFEKDSSYNSSNQIVAVEFDTYYNSAWDPQTNPHIGIDVNTIKSKKVSSWGFKNGNVATVLITYQPSSKSLVASLVYPSGQTSDKTSYIISANVDLKATVPEWVRIGFSATTGQTDNYIETHDILSWSFKSKLPATKN
# Legend:
# Test in all cases: glycan array binding signal (z-score within array); higher = stronger binding
# Conditions in all cases: glycan notation: IUPAC condensed, linker removed
# [1] = biological target: Fuc(a1-2)Gal(b1-3)GalNAc(b1-4)[Neu5Ac(a2-3)]Gal(b1-4)Glc
# In short: (§1)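 Glycan array binding is given as a within-array Z-score, which can be read as non-binding when negative. The arrays, 3228 of them, came from the Consortium for Functional Glycomics database and were retained only where the protein sequence was available. Z-scores were averaged across arrays of the same protein sequence at different concentrations or buffers and across linkers.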
# [2] = biological target: Fuc(a1-2)Gal6S(b1-3)GlcNAc6S
# In short: as §1
# [3] = biological target: Fuc(a1-2)[Gal(a1-3)]Gal(b1-4)[Fuc(a1-3)]Glc
# In short: as §1
# [4] = biological target: Fuc(a1-2)[GalNAc(a1-3)]Gal(b1-3)GlcNAc(b1-6)GalNAc
# In short: as §1
# [5] = biological target: Fuc(a1-2)[GalNAc(a1-3)]Gal(b1-4)GlcNAc(b1-3)Gal(b1-4)GlcNAc(b1-3)Gal(b1-4)GlcNAc
# In short: as §1
# [6] = biological target: Fuc(a1-2)[GalNAc(b1-3)]Gal
# In short: as §1
# [7] = biological target: Fuc(a1-3)[Gal3S(b1-4)]Glc
# In short: as §1
# Fuc(b1-3)GlcNAc = biological target: Fuc(b1-3)GlcNAc
# In short: as §1
# Gal(a1-3)Gal(b1-4)Glc = biological target: Gal(a1-3)Gal(b1-4)Glc
# In short: as §1
# [8] = biological target: Gal(a1-3)[Gal(a1-4)]Gal(b1-4)GlcNAc
# In short: as §1
# [9] = biological target: Gal(a1-4)Gal(b1-4)GlcNAc(b1-2)Man(a1-3)[Gal(a1-4)Gal(b1-4)GlcNAc(b1-2)Man(a1-6)]Man(b1-4)GlcNAc(b1-4)GlcNAc
# In short: as §1
# Gal(b1-3)GalNAc = biological target: Gal(b1-3)GalNAc
# In short: as §1
# [10] = biological target: Gal(b1-3)GalNAc(b1-3)Gal(a1-4)Gal(b1-4)Glc
# In short: as §1
# [11] = biological target: Gal(b1-3)GlcNAc(b1-3)Gal(b1-4)GlcNAc(b1-2)Man(a1-3)[Gal(b1-3)GlcNAc(b1-3)Gal(b1-4)GlcNAc(b1-2)Man(a1-6)]Man(b1-4)GlcNAc(b1-4)GlcNAc
# In short: as §1
# [12] = biological target: Gal(b1-4)GlcNAc(b1-3)Gal(b1-4)GlcNAc(b1-3)GalNAc
# In short: as §1
# [13] = biological target: Gal(b1-4)GlcNAc(b1-3)GalNAc
# In short: as §1
# Gal3S6S(b1-4)GlcNAc = biological target: Gal3S6S(b1-4)GlcNAc
# In short: as §1
# GalNAc(a1-3)Gal = biological target: GalNAc(a1-3)Gal
# In short: as §1
# GalNAc(b1-3)Gal = biological target: GalNAc(b1-3)Gal
# In short: as §1
# [14] = biological target: GalNAc(b1-3)Gal(a1-4)Gal(b1-4)GlcNAc
# In short: as §1
# [15] = biological target: GalNAc(b1-3)Gal(a1-4)Gal(b1-4)GlcNAc(b1-3)Gal(b1-4)Glc
# In short: as §1
# [16] = biological target: GalNAc(b1-3)Gal(a1-6)Gal(b1-4)Glc
# In short: as §1
# GalNAc(b1-4)GlcNAc = biological target: GalNAc(b1-4)GlcNAc
# In short: as §1
# [17] = biological target: GalNAc(b1-4)GlcNAc(b1-2)Man
# In short: as §1
# [18] = biological target: GalNAc(b1-4)GlcNAc(b1-2)Man(a1-3)[GalNAc(b1-4)GlcNAc(b1-2)Man(a1-6)]Man(b1-4)GlcNAc(b1-4)GlcNAc
# In short: as §1
# [19] = biological target: GalNAc(b1-4)GlcNAc(b1-3)GalNAc(b1-4)GlcNAc
# In short: as §1
# GalNAc(b1-4)GlcNAc6S = biological target: GalNAc(b1-4)GlcNAc6S
# In short: as §1
# [20] = biological target: Glc(a1-4)Glc(a1-4)Glc(a1-4)Glc
# In short: as §1
# [21] = biological target: GlcNAc(b1-2)Man(a1-3)[GlcNAc(b1-2)Man(a1-6)]Man(b1-4)GlcNAc(b1-4)[Fuc(a1-6)]GlcNAc
# In short: as §1
# [22] = biological target: GlcNAc(b1-2)Man(a1-3)[GlcNAc(b1-4)][GlcNAc(b1-2)Man(a1-6)]Man(b1-4)GlcNAc(b1-4)GlcNAc
# In short: as §1
# [23] = biological target: GlcNAc(b1-2)[GlcNAc(b1-4)]Man(a1-3)[GlcNAc(b1-4)][GlcNAc(b1-2)[GlcNAc(b1-6)]Man(a1-6)]Man(b1-4)GlcNAc(b1-4)[Fuc(a1-6)]GlcNAc
# In short: as §1
# [24] = biological target: GlcNAc(b1-4)Gal(b1-4)GlcNAc
# In short: as §1
# [25] = biological target: Man(a1-2)Man(a1-3)[Man(a1-2)Man(a1-6)]Man
# In short: as §1
# [26] = biological target: Man(a1-2)Man(a1-6)[Man(a1-3)]Man(a1-6)[Man(a1-2)Man(a1-2)Man(a1-3)]Man
# In short: as §1
# [27] = biological target: Man(a1-3)[Man(a1-6)]Man(b1-4)GlcNAc(b1-4)GlcNAc
# In short: as §1
# [28] = biological target: Man(a1-3)[Man(a1-6)]Man(b1-4)GlcNAc(b1-4)[Fuc(a1-6)]GlcNAc
# In short: as §1
# [29] = biological target: Neu5Ac(a2-3)Gal(b1-3)GalNAc(b1-4)[Neu5Ac(a2-3)]Gal(b1-4)Glc
# In short: as §1
# [30] = biological target: Neu5Ac(a2-3)Gal(b1-3)GlcNAc(b1-6)GalNAc
# In short: as §1
# [31] = biological target: Neu5Ac(a2-3)Gal(b1-3)[Neu5Ac(a2-6)]GalNAc
# In short: as §1
# [32] = biological target: Neu5Ac(a2-3)Gal(b1-3)[Neu5Ac(a2-6)]GlcNAc(b1-3)[Fuc(a1-3)[Gal(b1-4)]GlcNAc(b1-6)]Gal(b1-4)Glc
# In short: as §1
# [33] = biological target: Neu5Ac(a2-3)Gal(b1-4)GlcNAc(b1-3)Gal(b1-4)GlcNAc(b1-3)GalNAc
# In short: as §1
# [34] = biological target: Neu5Ac(a2-6)Gal(b1-4)GlcNAc(b1-3)[Neu5Ac(a2-6)Gal(b1-4)GlcNAc(b1-6)]GalNAc
# In short: as §1
# [35] = biological target: Neu5Ac(a2-6)Gal(b1-4)GlcNAc(b1-6)GalNAc
# In short: as §1
# [36] = biological target: Neu5Ac(a2-8)Neu5Ac(a2-8)Neu5Ac(a2-8)Neu5Ac(a2-3)[GalNAc(b1-4)]Gal(b1-4)Glc
# In short: as §1
# [37] = biological target: Neu5Gc(a2-3)Gal(b1-3)[Fuc(a1-4)]GlcNAc
# In short: as §1
binder,measurement,setting,value
B1,glycan array binding signal (z-score),[1],-0.177
same,glycan array binding signal (z-score),[2],-0.196
same,glycan array binding signal (z-score),[3],-0.201
same,glycan array binding signal (z-score),[4],-0.214
same,glycan array binding signal (z-score),[5],-0.012
same,glycan array binding signal (z-score),[6],4.5
same,glycan array binding signal (z-score),[7],-0.165
same,glycan array binding signal (z-score),Fuc(b1-3)GlcNAc,-0.186
same,glycan array binding signal (z-score),Gal(a1-3)Gal(b1-4)Glc,-0.157
same,glycan array binding signal (z-score),[8],-0.124
same,glycan array binding signal (z-score),[9],-0.162
same,glycan array binding signal (z-score),Gal(b1-3)GalNAc,-0.159
same,glycan array binding signal (z-score),[10],0.019
same,glycan array binding signal (z-score),[11],-0.157
same,glycan array binding signal (z-score),[12],0.306
same,glycan array binding signal (z-score),[13],-0.162
same,glycan array binding signal (z-score),Gal3S6S(b1-4)GlcNAc,-0.186
same,glycan array binding signal (z-score),GalNAc(a1-3)Gal,3.51
same,glycan array binding signal (z-score),GalNAc(b1-3)Gal,2.98
same,glycan array binding signal (z-score),[14],3.35
same,glycan array binding signal (z-score),[15],2.76
same,glycan array binding signal (z-score),[16],4.13
same,glycan array binding signal (z-score),GalNAc(b1-4)GlcNAc,6.99
same,glycan array binding signal (z-score),[17],8.12
same,glycan array binding signal (z-score),[18],3.25
same,glycan array binding signal (z-score),[19],12.4
same,glycan array binding signal (z-score),GalNAc(b1-4)GlcNAc6S,9.73
same,glycan array binding signal (z-score),[20],-0.19
same,glycan array binding signal (z-score),[21],-0.139
same,glycan array binding signal (z-score),[22],-0.238
same,glycan array binding signal (z-score),[23],-0.166
same,glycan array binding signal (z-score),[24],-0.213
same,glycan array binding signal (z-score),[25],-0.234
same,glycan array binding signal (z-score),[26],-0.179
same,glycan array binding signal (z-score),[27],-0.142
same,glycan array binding signal (z-score),[28],-0.225
same,glycan array binding signal (z-score),[29],-0.247
same,glycan array binding signal (z-score),[30],-0.235
same,glycan array binding signal (z-score),[31],-0.159
same,glycan array binding signal (z-score),[32],-0.146
same,glycan array binding signal (z-score),[33],-0.216
same,glycan array binding signal (z-score),[34],-0.172
same,glycan array binding signal (z-score),[35],-0.202
same,glycan array binding signal (z-score),[36],-0.149
same,glycan array binding signal (z-score),[37],-0.202
